Inhibition data for 28 compounds are collected here from ChEMBL document CHEMBL1157539, “Thousands of chemical starting points for antimalarial lead identification” (Nature, 2010).

Common to all, as to type: functional
For assay [1], the system named is Plasmodium falciparum. Nature of the assay: GSK_TCMDC: Inhibition of Plasmodium falciparum 3D7 in whole red blood cells, using parasite LDH activity as an index of growth. Test compounds present at 2uM.
In assay [2] the test system is Plasmodium falciparum. The assay can be described thus: GSK_TCMDC: Inhibition of Plasmodium falciparum Dd2 in whole red blood cells, using parasite LDH activity as an index of growth. Test compounds present at 2uM.
In a further assay the test system is HepG2. Nature of the assay: GSK_TCMDC: Percent inhibition of human HepG2 cell line. Test compounds present at 10uM.

As a reminder, the Inhibition is the relative decrease from the control value, in per cent. A low value points to a response near the control. Turning to `N#Cc1cccc(COC(=O)C2=C(COc3ccccc3Cl)NC(=O)NC2c2c[nH]c3cnccc23)c1` (centres undefined), the Inhibition was determined as 99% in the assay with Plasmodium falciparum [1], 0% with Plasmodium falciparum [2] and 0% in the assay on HepG2.
Regarding `Cc1cccc(CC2CC(=O)N(c3ccc([N+](=O)[O-])cc3)C2=O)c1` (centres undefined), the Inhibition with Plasmodium falciparum [1] stood at 95%; with Plasmodium falciparum [2] it was 1%; in the assay with HepG2 it was 11%.
Taken in the same sequence, the figures for `Cc1ccccc1CNc1noc(-c2sccc2Br)n1` were 99%, 88% and 0%.
In the case of `Cc1cc(N[C@@H](CC(C)C)C(=O)NCCc2ccccc2)nc(NCCc2cccs2)n1.O=C(O)C(F)(F)F`, the figures for the Inhibition in the assay with Plasmodium falciparum [1], in the assay with Plasmodium falciparum [2] and with HepG2 were 89%, 16% and 0%, respectively.
As to `COc1ccc(C2(CNCC(O)c3cccc([N+](=O)[O-])c3)CCCC2)cc1OC` (centres undefined), the Inhibition in the assay with Plasmodium falciparum [1] was found to be 93%; in the assay with Plasmodium falciparum [2] it was 85%; in the assay on HepG2, 10%.
In the case of `Nc1cccc(CNCc2ccc(-c3ccc(-c4nc5cc(F)ccc5[nH]4)s3)cc2)c1.O=C(O)C(F)(F)F`, the Inhibition with Plasmodium falciparum [1] is listed as 100%; in the assay with Plasmodium falciparum [2], 93%; in the assay on HepG2, 12%.
Take `Cc1cccc2nc(-c3cccc(-c4cccc(NC(=O)c5cn(C)c(=O)n5C)c4)c3)[nH]c12`: the figures for the Inhibition in the assay with Plasmodium falciparum [1], in the assay on Plasmodium falciparum [2] and with HepG2 were 99%, 80% and 5%, respectively.
Taken in the same sequence, the figures for `CC(C(=O)Nc1ccc(Br)cc1Br)N1CCN(C(=O)c2ccco2)CC1` (centres undefined) were 91%, 84% and 3%.
For `CN1CCN(c2ccc(-c3cccc(NC(=O)c4cccc(Cl)c4)c3)nn2)CC1`, in that order: 94%, 37% and 5%.
Regarding `COc1cc(CNC[C@@H](O)[C@H](Cc2ccccc2)NC(=O)c2cc(C3CCCC3)cc(N3CCCC3=O)c2)cc(OC)c1.Cl`, the Inhibition amounted to 97% in the assay with Plasmodium falciparum [1], 76% in the assay on Plasmodium falciparum [2] and 16% in the assay with HepG2.
For the compound `COc1cccc(CNC(=O)c2ccnc(-c3ccc(CNCCOc4ccccc4)cc3)c2)c1.O=C(O)C(F)(F)F`, the Inhibition was 83% in the assay with Plasmodium falciparum [1], 10% in the assay with Plasmodium falciparum [2] and 23% in the assay on HepG2.
For `COc1cc(Cc2cnc(N)nc2N)c2c(c1OC)OC(C)C=C2` (centres undefined), in that order: 87%, 1% and 0%.
Take `Cc1[nH]c2ccccc2c1C(=O)CSc1nn(-c2ccccc2)c(=S)s1`: the Inhibition in the assay on Plasmodium falciparum [1] was determined as 100%; with Plasmodium falciparum [2], 99%; in the assay with HepG2, 0%.
For the compound `CC1CCCN(c2ccc(NC(=O)c3cccs3)cc2[N+](=O)[O-])C1` (centres undefined), the results for the Inhibition in the assay with Plasmodium falciparum [1], in the assay on Plasmodium falciparum [2] and with HepG2 were 96%, 96% and 14%, respectively.
Take `CC(C)NCc1ccc(-c2ccc(-c3nc4cc(F)ccc4[nH]3)cc2)cc1.O=C(O)C(F)(F)F`: the results for the Inhibition in the assay on Plasmodium falciparum [1], in the assay with Plasmodium falciparum [2] and with HepG2 were 100%, 100% and 14%, respectively.
`O=C(Nc1ccc(C(=O)N2CCN(CCN3CCN(c4cccc(C(F)(F)F)c4)CC3)CC2)cc1)c1ccc(OC(F)(F)F)cc1`: the Inhibition with Plasmodium falciparum [1] is 95%; with Plasmodium falciparum [2], 25%; in the assay on HepG2, 38%.
For `COc1cc2c(Nc3cccc(NC(=O)c4ccccc4)c3)ncnc2cc1OCCCN1CCOCC1`, in that order: 100%, 100% and 0%.
For `COc1cc2nc(-c3ccc(Br)cc3)cc(N)c2cc1OC`, in that order: 98%, 69% and 90%.
On to `COc1ccc(-c2cncc3ccc(C(=O)NCCCn4ccnc4)nc23)cc1`, for which the Inhibition came out at 95% in the assay on Plasmodium falciparum [1], 99% in the assay with Plasmodium falciparum [2] and 28% in the assay on HepG2.
Taken in the same sequence, the figures for `COc1ccc(Cl)cc1S(=O)(=O)Nc1cccc(CCN2CCC(N3CCCCC3)CC2)c1` were 100%, 9% and 33%.
Taken in the same sequence, the figures for `CC(=O)Nc1ccc(CN2CCC(NC(=O)c3ccc(-c4cccc(F)c4)s3)CC2)cc1.O=C(O)C(F)(F)F` were 96%, 13% and 6%.
As to `CC(C)C[C@@H](C(=O)Nc1ccc(Cc2ccc(NC(=O)[C@H](CC(C)C)N(C)C(=O)OC(C)(C)C)cc2)cc1)N(C)C(=O)OC(C)(C)C`, the values for the Inhibition in the assay with Plasmodium falciparum [1], in the assay on Plasmodium falciparum [2] and with HepG2 were 92%, 57% and 17%, respectively.
For `C=CCC1OC(=O)c2cc(OC)cc(OC)c21` (centres undefined), in that order: 95%, 100% and 100%.
For `NC(=O)c1ccc(NCC(=O)Nc2cccc(-c3cccc(-c4nc5cc(C(F)(F)F)ccc5[nH]4)c3)c2)cc1`, in that order: 99%, 41% and 32%.
Taken in the same sequence, the figures for `CCc1cn2c3c(cc(C(=O)N[C@@H](Cc4ccccc4)[C@H](O)CNCC(C)C)cc13)N(C)S(=O)(=O)CC2` were 98%, 99% and 0%.
As for `Cl.Nc1nc(Nc2ccc(Cl)cc2)nc2ccccc12`, the figures for the Inhibition in the assay with Plasmodium falciparum [1], in the assay with Plasmodium falciparum [2] and with HepG2 were 100%, 21% and 6%, respectively.
For `CS(=O)(=O)NCCCNCc1ccc(-c2cccc(-c3nc4cc(F)ccc4[nH]3)c2)cc1.O=C(O)C(F)(F)F`, in that order: 98%, 1% and 15%.
As for `NC1CCCN(Cc2cccc(-c3ccc(-c4nc5cc(C(F)(F)F)ccc5[nH]4)cc3)c2)C1.O=C(O)C(F)(F)F` (centres undefined), the figures for the Inhibition in the assay with Plasmodium falciparum [1], in the assay with Plasmodium falciparum [2] and in the assay on HepG2 were 99%, 96% and 47%, respectively.
